# Bioassay records from PubChem.
# Cardio protect – myocardial damage modulation in H9c2 cells; H9c2 cardiomyocytes, H2O2 injury protection, ATPLite, 2 h; AID 588492; protection from H2O2 cell death, % at 20 µM; hit rate 0.63% among 360,000;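 active means compounds giving at least 50% protection of heart cells from peroxide-induced death in the single-dose screen, raw or plate-pattern-corrected value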
# PHOSPHO1 block – blocks human PHOSPHO1 phosphatase activity; Q8TCT1; recombinant PHOSPHO1, absorbance phosphatase assay; inhibition, % at 13.3 µM; hit rate 1.1% among 290,000; AID 1565; in the data active means inhibition above about 60%
# Target sequence (Q8TCT1 whole entry, looked up): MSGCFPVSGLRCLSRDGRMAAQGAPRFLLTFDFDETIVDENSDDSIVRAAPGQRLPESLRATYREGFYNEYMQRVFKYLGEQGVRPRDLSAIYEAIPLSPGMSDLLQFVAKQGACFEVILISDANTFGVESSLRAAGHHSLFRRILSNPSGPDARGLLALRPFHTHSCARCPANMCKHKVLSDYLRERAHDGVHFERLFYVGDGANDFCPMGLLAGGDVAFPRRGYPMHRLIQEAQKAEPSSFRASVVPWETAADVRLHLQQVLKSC
# M18AAP inhibitor – PfM18AAP enzyme inhibition | hit rate 1.2% among 290,000 | recombinant PfM18AAP, H-Glu-NHMec fluorogenic cleavage | inhibition, % at 7.35 µM;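 active means inhibition above the campaign mean inhibition over all tested compounds plus 3 SD, cut at about 28% in these data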
# PfGluPho inh – PfG6PD (Plasmodium falciparum) enzyme inhibition | inhibition, % at 20 µM | PfGluPho enzyme, NADPH resazurin-diaphorase fluorescence | AID 504690 | hit rate 0.78% among 350,000;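 active means inhibition reaching at least a set limit at 20 µM in the primary screen, cut at about 59% in these data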
# ALR H2O2 inh – inhibitors of human sulfhydryl oxidase ALR; purified ALR, DTT oxidation, H2O2 HRP-luminol luminescence; inhibition, % (test concentration not listed); AID 485317; hit rate 3.8% among 290,000;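 active means mean replicate inhibition above about 79%, with every replicate also reaching it, limit read from the data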
# A number is an active result; i = inactive; nt = not tested or not shown. Compounds with a hit are over-represented: about 5.6% of the library has one in this group of screens.
SMILES,Cardio protect,PHOSPHO1 block,M18AAP inhibitor,PfGluPho inh,ALR H2O2 inh
c1ccc(CNc2ccc(N3CCOCC3)cc2)cc1,i,nt,nt,i,99.0
CC1(C)CC(=O)C2=C(C1)Nc1ccccc1NC2c1ccc([N+](=O)[O-])cc1 (stereo not given),i,nt,nt,i,97.9
N#CC1=C(N)n2c(s/c(=C\c3ccco3)c2=O)=C(C#N)C1c1ccco1 (stereo not given),i,i,i,i,i
COc1ccc(/C=C2\Oc3cc(OCC(=O)N4CCC(C(=O)O)CC4)ccc3C2=O)c(OC)c1,i,i,i,i,nt
Cc1ccc(CNC(=O)c2ccc(CS(=O)Cc3ccccc3Cl)o2)cc1 (stereo not given),i,i,i,i,99
O=C(CSc1nc2ccccc2[nH]1)Nc1cccc(S(=O)(=O)N2CCOCC2)c1,i,i,i,i,nt
CCN(CC)C(=O)CSc1nc2ccccc2c(=O)n1-c1cccc(OC)c1,i,i,i,i,nt
CCCN1CCN(C(=O)CCc2nnc3ccc(N4CCN(c5cccc(OC)c5)CC4)nn23)CC1,55,i,i,i,99
O=C(CCn1c(=O)oc2ccccc21)Nc1cccc(Cl)c1,i,i,i,i,i
O=C(NN1CCCCC1)NN1CCCCC1,i,nt,nt,nt,nt
Cc1cc(C)c2sc(N(CCN(C)C)C(=O)c3cc(Cl)sc3Cl)nc2c1,i,i,i,i,i
Cc1c(C)c(C)c(C(=O)c2ccc(NC(=O)c3ccccc3C(=O)O)cc2)c(C)c1C,i,i,i,i,96.4
COC(=O)C1=C(C(=O)OC)[C@@H]2N(C)c3ccc(OC)cc3[C@@]23C[C@@H](C(=O)OC)N=C3N1,i,i,nt,i,77.1
NNC(=O)COc1cccc2cccnc12,i,i,i,i,i
Nc1[nH]c2cc([N+](=O)[O-])ccc2c1-c1ccccn1,i,i,i,i,92
CC1CCc2nc(/C(C#N)=C/c3cccnc3)sc2C1 (stereo not given),i,i,i,i,97.0
Cc1ccc(C(=O)CSc2nc(N)cc(=O)[nH]2)cc1,i,i,i,i,99.0
C=CCOC(=O)C1=C(C)NC(SCC(=O)Nc2ccc(C)c(Cl)c2)=C(C#N)C1c1ccco1 (stereo not given),i,i,i,i,98
CN=c1scc(C)n1/N=C/c1ccc(O)cc1O,i,i,i,i,99
NC(=O)c1ccc(NC(=O)CSC2=Nc3ccccc3C3CC=NN23)cc1 (stereo not given),i,i,i,i,99
Fc1ccc(N/N=C(/c2ccccc2)c2ccccn2)cc1,i,i,i,i,98.7
COc1ccc(-c2cc(C(=O)NC3=NCCS3)c3ccccc3n2)cc1OC,i,i,i,i,98.2
COc1ccc(NC(=S)Nc2cc(-c3ccccc3)[nH]n2)cc1Cl,i,69,i,i,i
COCCCNc1nc2c(c(=O)[nH]c(=O)n2C)n1CC(O)COc1ccccc1C (stereo not given),i,i,i,i,i
O=C(O)c1ccccc1C(=O)Nc1ccc(Nc2ccc([N+](=O)[O-])cc2[N+](=O)[O-])cc1,i,i,i,i,96
SMILES,Cardio protect,PHOSPHO1 block,M18AAP inhibitor,PfGluPho inh,ALR H2O2 inh
COC(=O)c1ccc(S(=O)(=O)c2ccccc2)c(N)c1,i,i,i,i,i
O=C(CCNS(=O)(=O)c1ccc(Br)cc1)NCCCSc1ccccc1,i,nt,nt,i,nt
C/C(CC(=O)Nc1ccc(N(C)C)cc1)=N\NC(=O)c1ccc(C(C)(C)C)cc1,i,i,i,i,i
O=C(Nc1c(C(=O)N2CCOCC2)oc2ccccc12)c1ccccc1Cl,i,i,i,i,i
Cc1ccc(C(=O)CSC2=C(C#N)C(c3ccco3)C3=C(CC(C)(C)CC3=O)N2)cc1 (stereo not given),i,75.8,i,i,i
O=C(/C=C/c1ccc(O)c(O)c1)OC(Cc1ccc(O)c(O)c1)C(=O)O (stereo not given),i,i,89,i,99
CCOC(=O)N1CCC(NC(=O)c2ccc(CS(=O)c3cccc(Cl)c3)o2)CC1 (stereo not given),i,i,i,i,i
COc1cccc(C(C)(O)c2nc(-c3ccc4c(c3)OCO4)cs2)c1 (stereo not given),i,nt,nt,nt,nt
CN1C(=O)Cc2cc(S(=O)(=O)NCc3cccs3)ccc21,i,i,i,i,i
COc1ccc(C(O)c2ncc(-c3cccc(C(F)(F)F)c3)[nH]2)cc1 (stereo not given),i,nt,nt,nt,nt
CCn1c(-c2cc3ccccc3cc2O)n[nH]c1=S,i,92,i,i,99
S=C(NCCc1ccccc1)N1CCN(C(=S)NCCc2ccccc2)CC1,i,nt,nt,i,nt
CCOC(=O)C1CCN(C(c2ccccn2)c2c(C)[nH]c3ccccc23)CC1 (stereo not given),i,i,i,i,i
S=c1[nH]nc(Cc2sc(-c3ccccc3)nc2-c2ccccc2)o1,i,90,i,i,98
CC1CCCCN1S(=O)(=O)c1ccc(C(=O)Nc2nnc(-c3ccncc3)o2)cc1 (stereo not given),i,i,i,i,81
